Most compounds without a hit are left out; they make up all but 3.6% or so of the library.
NTMT1 inh = NTMT1 methyltransferase inhibition; AID 1645870; NTMT1 MTase-Glo SAH luminescence, purified enzyme; actives 2.5% (n = 59,000); Q9BV86; Potency, µM (top dose mostly 114 µM), inactives show at the top dose activity change, negative = inhibition, usual class: inhibitors;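 note: potency is the fitted concentration of half-maximal effect; plate controls were DMSO vehicle for no effect and no enzyme for full effect; nearly all actives have a fitted effect of over 65% in size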
Target sequence (Q9BV86 whole entry, looked up): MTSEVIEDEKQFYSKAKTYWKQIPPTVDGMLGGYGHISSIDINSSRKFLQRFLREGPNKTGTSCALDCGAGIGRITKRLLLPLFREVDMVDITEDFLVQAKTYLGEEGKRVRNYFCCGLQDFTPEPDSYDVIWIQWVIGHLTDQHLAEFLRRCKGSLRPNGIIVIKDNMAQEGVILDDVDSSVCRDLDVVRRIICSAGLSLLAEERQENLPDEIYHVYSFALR
OvCa metastasis = ovarian cancer metastasis inhibition, 3D TME model | SKOV3ip1-GFP adhesion/invasion on 3D omental model, fluorescence | Potency, µM (doses to about 45.8 µM), for inactives: at the highest dose activity change, negative = inhibition, most hits filed as inhibitors | actives 0.1% (n = 46,000) | AID 1963576;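 note: potency is the fitted concentration of half-maximal effect; plate controls were DMSO wells for no effect and tomatine positive control wells for full effect; nearly all actives have a fitted effect of over 65% in size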
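A 3D layer of primary human omental fibroblasts, mesothelial cells, fibronectin and collagen I, grown 48 hr, received SKOV3ip1-GFP cells in serum-free medium plus compounds at 0.36-46 umol/L. After 2 hr RT and 16 hr 37 C, fixed adherent GFP cells were counted; normalized to DMSO and tomatine.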
DYRK1A inh = human DYRK1A kinase inhibition by ATP depletion readout; shares compounds with NTMT1 inh; recombinant DYRK1A, Kinase-Glo ATP depletion luminescence; Potency, µM (doses to about 76.9 µM), inactives show at the top dose activity change, negative = inhibition, hits mostly inhibitors; actives 80% (n = 100); AID 2705
Sfp qHTS opt = Sfp PPTase inhibition, chemistry optimization | shares compounds with NTMT1 inh | purified Sfp PPTase enzyme activity, qHTS | Potency, µM (highest dose often 114 µM), for inactives: at the highest dose activity change, negative = inhibition, most hits filed as inhibitors | actives 78% (n = 230)
Bsub HM489 growth = Sfp PPTase inhibitors: growth inhibition of B. subtilis HM489. actives 50% (n = 220). shares compounds with NTMT1 inh. Potency, µM (top dose mostly 114 µM), for inactives: top-dose activity change, negative = inhibition, most hits filed as inhibitors. B. subtilis HM489 (acpS-) growth, BacTiter-Glo, 5 h
Sfp gel opt = inhibits B. subtilis Sfp PPTase in gel assay. shares compounds with NTMT1 inh. purified Sfp PPTase, gel-based product detection. Potency, µM (doses to about 250 µM), inactives show at the top dose activity change, negative = inhibition, actives largely listed as inhibitors. actives 54% (n = 220)
Sfp inh SAR2 = Sfp phosphopantetheinyl transferase inhibition, SAR round 2; Potency, µM (titrated, usually from 57.1 µM), without a hit: at the highest dose activity change, negative = inhibition, actives largely listed as inhibitors; actives 87% (n = 230); shares compounds with NTMT1 inh; AID 602370; purified Sfp enzyme, PPTase activity, qHTS
HSD17B4 counter = counter-screen for HPGD inhibitors: human HSD17B4 inhibition | shares compounds with NTMT1 inh | purified HSD17B4, estradiol/NAD+, NADH fluorescence | Potency, µM (doses to about 57.1 µM), for the others: at the top dose activity change, negative = inhibition, actives largely listed as inhibitors | actives 10% (n = 230)
ALDH1A1 counter = ALDH1A1 (human) inhibition, HPGD counter-screen; shares compounds with NTMT1 inh; recombinant ALDH1A1, NADH fluorescence, propionaldehyde/NAD+; Potency, µM (highest dose often 57.1 µM), for inactives: top-dose activity change, negative = inhibition, usual class: inhibitors; actives 93% (n = 230)
NNMT inh = blocks human NNMT methyltransferase | NNMT MTase-Glo luminescence, SAH detection | actives 10% (n = 120) | shares compounds with NTMT1 inh | Potency, µM (top dose mostly 57.1 µM), for the others: at the highest dose activity, negative = inhibition, hits mostly inhibitors
The depositor's hits bear a star; ? = inconclusive; · = no result given; ! = not active in a repeat; [ ] = dose if it differs, or a comment. Calls come from the whole dose curve; as a rule, active = well fitted curve in the direction sought with a large enough effect; inconclusive = small, poorly fitted or top-dose-only effect, or another doubt; inactive = no such curve, though single readings can be large; an effect the other way counts as inactive or inconclusive.

SMILES	NTMT1 inh	OvCa metastasis	DYRK1A inh	others
C#Cc1cccc(Nc2ncnc3cc(OC)c(OCCCCCCC(=O)NO)cc23)c1	13µM*	6%	·	NNMT inh=?
CCOC(=O)c1ccoc1-c1ccc2ncnc(NCc3ccc(C)o3)c2c1	?	·	23µM*
COc1cc2c(cc1OC)CN(CCc1ccc(NC(=O)c3cccc4c(=O)c5cccc(OC)c5[nH]c34)cc1)CC2	28µM*!	0%	·	NNMT inh=4µM*
O=C1CC[C@H](N2Cc3c(OCc4ccc(CN5CCOCC5)cc4)cccc3C2=O)C(=O)N1	3%	·	·
CCOC(=O)c1ccoc1-c1ccc2ncnc(NCc3csc(C)n3)c2c1	-4%	·	-11%
CCOC(=O)c1ccc(-c2ccc3ncnc(NCc4csc(C)n4)c3c2)o1	-12%	·	9.2µM*
Cc1ccc2nc3sc(C(=O)NCCN4CCOCC4)cc3cc2c1	0%[57.5 µM]	·	·
Cc1ccnc(NC(=S)N2CCN(c3cccc(C(F)(F)F)c3)C[C@@H]2C)c1	·	·	·	Sfp qHTS opt=5.9µM*;Bsub HM489 growth=47µM*;Sfp gel opt=?;Sfp inh SAR2=11µM*;HSD17B4 counter=6%;ALDH1A1 counter=24µM*
Cc1csc(CNc2ncnc3ccc(-c4ccco4)cc23)c1	7%	·	·
COc1ccc(-c2nc3ccccc3c(=O)n2Cc2ccco2)cc1COc1c(C)cccc1C	13%	·	·
COc1cccc(-c2cn(-c3ccc(CCN4CCC(O)CC4)cc3)c3ncnc(N)c23)c1	13µM*	·	·	NNMT inh=?

Screens (PubChem)
